PubChem BioAssay
Values joined by “and” are separate entries in the source; they are usually repeats but may differ in a detail not shown here. Equal entries are not always repeated. Active and inactive are the calls of the source. Unless noted, no stated cut-off is given here; in the data, active means inhibition above about 80%; inactive means the rest.

Tests used:
[1] = sensitizers of A549 cells to miR-34 induction, primary screen, imaging, A549 dox-inducible miR-34, nuclei and caspase counts (AID 1347080;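 active means compounds whose cell count with miR-34 switched on is under 0.7 times the count with it off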); conditions: A549 miR-34 inducible, Hoechst nuclei count, 48 h
[2] = survival rescue of mitochondrial mutant cells in low glucose, primary screen, MELAS cybrids, Rieske KO mouse fibroblasts, CellTiter-Glo (AID 1508586;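 active means mean z-score across replicates of 1.96 or higher in either the MELAS or the Rieske mutant cell line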;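 further: z relative to plate mean and SD of compound and empty wells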)
[3] = LFS_MB_P medulloblastoma growth inhibition, cell-based, chromothripsis tumors, cisplatin or BGB combos (AID 1671449); conditions: LFS_MB_P medulloblastoma cells;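 further: cells exposed for 96 hours; 0% = vehicle DMSO and 100% = killing by high DMSO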
[4] = HDN33 neuroblastoma growth inhibition, cell-based, chromothripsis tumors, cisplatin or BGB combos (AID 1671450); conditions: HDN33 neuroblastoma cells, stronger effect = higher value;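 further: cells exposed to compound for four days; 0% = vehicle DMSO and 100% = cell killing by high DMSO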
[5] = ICB984 medulloblastoma cell growth inhibition, synergistic combos for chromothripsis tumors, cisplatin or BGB combos (AID 1671451; call rule not given here;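 further: cells exposed for 96 hours before readout; 0% = vehicle DMSO and 100% = killing by high DMSO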); conditions: ICB984 medulloblastoma cells, drug combinations, stronger effect = higher value
[6] = LFS_MB_1R medulloblastoma cell growth inhibition, synergistic combos for chromothripsis tumors, cisplatin or BGB combos (AID 1671452); conditions: LFS_MB_1R medulloblastoma cells, stronger effect = higher value;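 further: cells exposed for 96 hours before readout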
[7] = HTB85 osteosarcoma cell growth inhibition, synergistic combos for chromothripsis tumors, BGB or cisplatin IC20 combos (AID 1671453); conditions: HTB85 osteosarcoma cells, drug combinations, stronger effect = higher value;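 further: cells exposed for 96 hours before readout; 0% = vehicle DMSO and 100% = high DMSO killing control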
[8] = CRL2098 osteosarcoma cell growth inhibition, synergistic combos for chromothripsis tumors, BGB or cisplatin IC20 combos (AID 1671454); conditions: CRL2098 osteosarcoma cells, drug combinations, stronger effect = higher value;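 further: cells exposed for 96 h before readout; 0% = vehicle DMSO and 100% = killing by high DMSO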
[9] = HD-MB03 medulloblastoma cell growth inhibition, synergistic combos for chromothripsis tumors, BGB or cisplatin IC20 combos (AID 1671455; in the data active means inhibition above about 83%;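 further: 0% = vehicle DMSO and 100% = high DMSO as cytotoxic control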); conditions: HD-MB03 medulloblastoma cells, stronger effect = higher value
[10] = UWB1.289 ovarian carcinoma cell growth inhibition, synergistic combos for chromothripsis tumors, BGB or cisplatin combos (AID 1671456); conditions: UWB1.289 ovarian carcinoma cells, stronger effect = higher value;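 further: cells exposed to compound for four days; 0% = vehicle DMSO and 100% = killing by high DMSO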
[11] = LFS_MB_2R medulloblastoma cell growth inhibition, synergistic combos for chromothripsis tumors, cisplatin combos (AID 1671457); conditions: LFS_MB_2R medulloblastoma cells, stronger effect = higher value;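 further: cells exposed to compound for four days before readout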
[12] = MDA-MB-436 breast carcinoma cell growth inhibition, synergistic combos for chromothripsis tumors, BGB or cisplatin combos (AID 1671458; call rule not given here;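 further: cells exposed for 96 hours; 0% = vehicle DMSO and 100% = killing by high DMSO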); conditions: MDA-MB-436 breast carcinoma growth inhibition, drug combinations, stronger effect = higher value
[13] = UWB1.289_BRCA1 ovarian cancer growth, cell-based, BGB or cisplatin combinations (AID 1671459); conditions: UWB1.289 BRCA1 ovarian carcinoma, drug combinations, stronger effect = higher value
[14] = human astrocyte viability loss, single and combined drugs, cytotoxicity control for chromothriptic childhood tumor combination screen, cell-based, BGB or cisplatin IC20 combos (AID 1671460); conditions: Human astrocytes, drug combinations, stronger effect = higher value;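 further: cells exposed to compounds for 96 hours before viability readout; 0% = vehicle and 100% = killing control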
[15] = growth inhibition of BT084 medulloblastoma cells, cell-based, ICGC_MB145, cisplatin and BGB IC40 combos (AID 1671461); conditions: drug combinations, stronger effect = higher value;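 further: cells exposed to drugs for 96 hours; 0% = vehicle DMSO and 100% = high DMSO full killing control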
[16] = growth inhibition of RCMB18 medulloblastoma cells, cell-based, cisplatin and BGB IC40 combos (AID 1671462); conditions: stronger effect = higher value;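 further: cells exposed to compound for four days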
[17] = growth inhibition of CRL1545 osteosarcoma cells, cell-based, cisplatin and BGB IC20 combos (AID 1671464); conditions: stronger effect = higher value;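 further: cells exposed to compound for 96 hours before readout; 0% = vehicle DMSO and 100% = high DMSO killing control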
[18] = hESC survival regulators, cell-based (AID 493140; call rule not given here;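 further: cells exposed to compounds for four days before counting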); conditions: human embryonic stem cell survival screen; stronger effect = higher value
[19] = liver-stage malaria parasite growth inhibition, primary screen, cell-based, HepG2, luciferase luminescence, HepG2 viability (AID 624349; in the data active means parasite load remaining mostly below about 12%, no sharp cut-off; inactive means mostly above about 10%;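 further: 100% = mean of DMSO negative control wells on the same plate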); conditions: P. berghei liver stage in HepG2, luciferase luminescence, concentration not given here; parasite load remaining: stronger effect = lower value; viability: measured here: HepG2 viability without parasites
[20] = stronger effect = lower value, cell number ratio, induced over uninduced
[21] = measured here: relative caspase fold change +Dox/-Dox
[22] = measured here: total cells with miR-34 induction, stronger effect = lower value
[23] = measured here: total cells without miR-34 induction
[24] = MELAS cybrid survival, CellTiter-Glo 48 h, stronger effect = higher value
[25] = Rieske KO mouse fibroblast survival, CellTiter-Glo 72 h
[26] = measured here: combination with BGB IC40, at 0.05 µM
[27] = measured here: with BGB IC20 combination, at 0.5 µM
[28] = measured here: with cisplatin IC20 combination, at 0.5 µM
[29] = measured here: combination with cisplatin, at 0.5 µM
[30] = measured here: combination with cisplatin, at 5 µM

SMILES: O=c1ccn(C2OC(CO)C(O)C2O)c(=O)[nH]1 (configuration not stated)
- fold change [1, 20]: 0.86 (inactive)
- fold change [1, 21]: 0.784
- cell count [1, 22]: 8240
- cell count [1, 23]: 9580
- z-score [2, 24]: -0.15 (inactive)
- z-score [2, 25]: 0.496
- inhibition ([3]; at 0.5 µM, stronger effect = higher value): -8.26% (inactive) and 22% (inactive)
- inhibition ([3]; measured here: combination with BGB IC20, at 0.005 µM): 10.5% and -21.6%
- inhibition ([3]; measured here: combination with BGB IC40, at 0.005 µM): 8.95% and -30.9%
- inhibition [3, 26]: 17.3% and -34.8%
- inhibition ([3]; measured here: combination with cisplatin, at 0.5 µM, stronger effect = higher value): 37.5% and 6.75%
- inhibition ([3]; measured here: combination with cisplatin, at 5 µM, stronger effect = higher value): -10.3% and -15.6%
- inhibition ([4]; BGB combo, at 5 µM): 17.7% and -13.8%
- inhibition ([4]; at 0.5 µM): 23.7% (inactive) and 2.11% (inactive)
- inhibition ([4]; cisplatin combo, at 5 µM): 22% and -0.337%
- inhibition [4, 27]: 17.2% and -17.5%
- inhibition [4, 28]: 35.5% and -0.199%
- inhibition ([4]; single agent, at 5 µM): 18.6% and -37.8%
- inhibition ([5]; BGB IC20 combo, at 0.005 µM): 12.4% and 14.9%
- inhibition ([5]; BGB IC40 combo, at 0.005 µM): 6.25% and -39.4%
- inhibition ([5]; BGB IC40 combo, at 0.05 µM): -7.22% and -39.4%
- inhibition ([5]; at 0.5 µM): -8.08% (inactive) and -24.1% (inactive)
- inhibition ([5]; cisplatin combo, at 0.05 µM): -11.1% and -43.3%
- inhibition ([5]; cisplatin combo, at 0.5 µM): 4.25% and -24.8%
- inhibition ([5]; cisplatin combo, at 5 µM): -7.38% and -52.9%
- inhibition ([5]; measured here: 5 uM single agent, at 5 µM): 7.59% and -39.4%
- inhibition ([6]; at 0.5 µM): -5.2% (inactive) and -14.4% (inactive)
- inhibition [6, 26]: -12.7% and -13.9%
- inhibition [6, 29]: -10% and 2.17%
- inhibition [6, 30]: -46% and -44.9%
- inhibition ([7]; at 0.5 µM): 10.7% (inactive) and -20.8% (inactive)
- inhibition ([7]; measured here: with BGB IC20, at 0.5 µM): 10.2% and -46.4%
- inhibition ([7]; measured here: with BGB IC20, at 5 µM): 15% and -44.4%
- inhibition ([7]; measured here: with cisplatin IC20, at 0.5 µM): 7.75% and -5.03%
- inhibition ([7]; measured here: with cisplatin IC20, at 5 µM): 1.8% and -45.1%
- inhibition ([7]; single agent, at 5 µM): 13% and -28.4%
- inhibition ([8]; at 0.5 µM): 9.28% (inactive) and -75.8% (inactive)
- inhibition ([8]; measured here: combination with BGB at IC20, at 0.5 µM): 0.692% and -94%
- inhibition ([8]; measured here: combination with cisplatin at IC20, at 0.5 µM): 13.9% and -68.3%
- inhibition ([9]; at 0.5 µM): 6.18% (inactive) and -13.5% (inactive)
- inhibition ([9]; measured here: combo with BGB at IC20, at 0.5 µM): 2.23% and -12.6%
- inhibition ([9]; measured here: combo with cisplatin at IC20, at 0.5 µM): 13.4% and -11.6%
- inhibition ([10]; at 0.5 µM): 16.3% (inactive) and -6.23% (inactive)
- inhibition ([10]; measured here: inhibition with BGB combination, at 0.05 µM): -2.12% and -33.8%
- inhibition ([10]; measured here: inhibition with cisplatin combination, at 0.05 µM): 36.9% and -21.3%
- inhibition ([11]; at 0.5 µM): 6.19% (inactive) and -21.5% (inactive)
- inhibition [11, 29]: 9.72% and -11.9%
- inhibition [11, 30]: 14.1% and -81.5%
- inhibition ([12]; at 0.5 µM): 10.4% (inactive) and -39.6% (inactive)
- inhibition ([12]; measured here: BGB combination, at 0.5 µM): 7.3% and -43.2%
- inhibition ([12]; measured here: BGB combination, at 5 µM): 8.01% and -19.5%
- inhibition ([12]; measured here: cisplatin combination, at 0.5 µM): 12.2% and -58.5%
- inhibition ([12]; measured here: cisplatin combination, at 5 µM): 2.73% and -39.8%
- inhibition ([13]; BGB combination, concentration series, at 5 µM): 8.48% and -29.5%
- inhibition ([13]; at 0.5 µM): 10.7% (inactive) and -14.6% (inactive)
- inhibition ([13]; cisplatin combination, concentration series, at 5 µM): -14.1% and -9.02%
- inhibition ([14]; at 0.5 µM): 8.08% (inactive) and -8.91% (inactive)
- inhibition ([14]; measured here: combo with BGB IC20, at 0.5 µM): 10.4% and -14.8%
- inhibition ([14]; measured here: combo with cisplatin IC20, at 0.5 µM): 12.5% and -5.12%
- inhibition ([15]; at 0.5 µM): 5.91% (inactive) and -28.7% (inactive)
- inhibition ([15]; cisplatin combination, at 0.5 µM): -2.3% and -6.58%
- inhibition ([15]; cisplatin combination, at 5 µM): -4.68% and -1.56%
- inhibition ([15]; measured here: BGB IC40 combination 0.05 uM, at 0.05 µM): 39.8% and -13.1%
- inhibition ([15]; single agent, at 5 µM): -4.18% and -25.9%
- inhibition ([16]; at 0.5 µM): 11% (inactive) and -17.5% (inactive)
- inhibition ([16]; cisplatin combo, at 5 µM): 10.7% and -4.43%
- inhibition ([16]; measured here: BGB IC40 combination, at 0.05 µM): 15.8% and -34.3%
- inhibition [16, 29]: 22.8% and -4.28%
- inhibition ([16]; single agent, at 5 µM): -1.69% and -19.5%
- inhibition ([17]; at 0.5 µM): 11.7% (inactive) and -2.83% (inactive)
- inhibition [17, 27]: -2.36% and -19.1%
- inhibition [17, 28]: 17.5% and 3.15%
- inhibition ([17]; single agent, at 0.05 µM): 32.6% and -48.2%
- inhibition ([17]; single agent, at 5 µM): -21.6% and -1.48%

SMILES: COC(=O)Nc1nc2ccc(SC(C)C)cc2[nH]1
- survival [18]: 0.5 (inactive)
- parasite load remaining [19]: 92.8% (inactive)
- viability [19]: 74.8%
- fold change [1, 20]: 0.996 (inactive)
- fold change [1, 21]: 0.586
- cell count [1, 22]: 1650
- cell count [1, 23]: 1660
- z-score [2, 24]: -2.13 (inactive)
- z-score [2, 25]: 1.04

SMILES: CC(C)(C)NC[C@@H](O)COc1cccc2c1CCCC2=O
- survival [18]: 6.25 (inactive)
- parasite load remaining [19]: 94.5% (inactive)
- viability [19]: 97%
- fold change [1, 20]: 0.911 (inactive)
- fold change [1, 21]: 1.14
- cell count [1, 22]: 9750
- cell count [1, 23]: 10700
- z-score [2, 24]: 0.547 (inactive)
- z-score [2, 25]: 0.0254
